# Bioassay records from PubChem BioAssay.
# In the library only some 1.9% were active in any assay of this set; here they are far more common.
# RXFP1 antagonist: antagonists of human relaxin receptor RXFP1. Q9HBX9. HEK293-RXFP1, relaxin-stimulated cAMP HTRF, 30 min; hits give low values. 0.59% of 350,000 active. activity change, negative = inhibition, % at 57.5 µM;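 active = activity change of -60% or lower, but not beyond a set lower limit; inconclusive = change between -60% and -40%, or beyond the set limit; inactive = change above -40%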; also: % is scaled to controls: 0 for no effect and ±100 for the full control effect
# RXFP1 ag: agonists of human relaxin receptor RXFP1 | 0.3% of 370,000 active | Potency, µM (series often up to 57.5 µM), for the others: top-dose activation, usual class: activators | Q9HBX9 | AID 2676 | HEK293T-RXFP1 cAMP TR-FRET, 30 min; response scale: percent of porcine relaxin response, buffer zero; also: potency is read from the fitted curve at half-maximal effect; % is scaled to controls: 0 for no effect and ±100 for the full control effect; nearly all actives have a fitted effect of over 60% in size
#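 Agonist response is measured as cAMP accumulation in an RXFP1-transfected HEK293T line under PDE4 inhibition. Values are scaled between buffer-only and 29 nM porcine relaxin, and EC50s come from standard Hill equation fits.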
# NPSR antagonist: neuropeptide S receptor (human) antagonism, cAMP | Q6W5P4 | CHO-NPSR cells, cAMP TR-FRET, antagonist mode | Potency, µM (highest dose often 38.3 µM), for the others: at the top dose activity change, negative = inhibition, hits mostly inhibitors | 1% of 220,000 active | AID 1461; also: potency is read from the fitted curve at half-maximal effect; % is scaled to controls: 0 for no effect and ±100 for the full control effect; nearly all actives have a fitted effect of over 50% in size
# Target sequence (Q6W5P4 whole entry, looked up): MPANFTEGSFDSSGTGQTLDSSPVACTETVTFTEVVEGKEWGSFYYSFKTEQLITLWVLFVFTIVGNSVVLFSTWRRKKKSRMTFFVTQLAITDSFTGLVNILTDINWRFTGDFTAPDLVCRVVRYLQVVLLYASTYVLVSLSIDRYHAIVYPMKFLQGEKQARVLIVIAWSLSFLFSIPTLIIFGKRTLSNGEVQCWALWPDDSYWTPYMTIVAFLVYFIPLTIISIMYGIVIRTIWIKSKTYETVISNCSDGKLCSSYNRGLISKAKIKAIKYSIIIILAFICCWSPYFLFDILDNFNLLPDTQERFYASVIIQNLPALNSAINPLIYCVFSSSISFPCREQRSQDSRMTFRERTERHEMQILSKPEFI
# IL2 activator: activators of IL-2; IL-2 activation reporter assay, cell-based qHTS; stimulated with anti-CD3/CD4/CD28 beads; in transgenic mouse T cells; activation, % (series mostly up to about 46 µM); 0.065% of 360,000 active; AID 652025; in the data active = activation above about 50%; inconclusive = mostly about 30% to 49%; also: 0% is about no effect
#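 Screening format: compound pinned onto unstimulated transgenic mouse T cells, 60 min incubation, then anti-CD3/anti-CD4/anti-CD28 bead stimulation for 18 hours at 37 degrees C, followed by EGFP and DsRed detection.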
# Giardia kill: kills Giardia lamblia; Giardia lamblia trophozoite viability; activity change, % at 7.66 µM, hits read low; 0.15% of 340,000 active; in the data active = activity change below about -80%; inconclusive = between about -30% and that limit;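 also: parasites exposed to compound for two days anaerobically before the ATP read; % is scaled to controls: 0 for no effect and ±100 for the full control effect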
#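 Each well holds 100 Giardia trophozoites and compound. After two days (48 hrs) at 37 deg C in anaerobic conditions, ATP is quantified by luminescence.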
# BRCA1 expr act: BRCA1 expression activation | MCF7-BRCA1-FFLuc reporter, luminescence, 48 h; response scale: scaled: vehicle 0%, 10 µM genistein 100% | Potency, µM (highest dose often 46.1 µM), for the others: at the highest dose activation, actives largely listed as activators | 1.1% of 380,000 active; also: potency is read from the fitted curve at half-maximal effect; nearly all actives have a fitted effect of over 80% in size
#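 Cells: MCF7-BRCA1-FFLuc, 2000/well. Exposure: 48 h, 37 °C, 5% CO2. Read: luminescence, 15 min post-substrate. Controls: genistein 10 microM (maximal activation), DMSO (neutral).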
# Starred values were filed as active, the others as inactive; ? = inconclusive; / = no result shown; [ ] = dose if it differs, or a comment. Unless noted, calls follow the shape of the dose curve; as a rule, active = well fitted curve in the direction sought with a large enough effect; inconclusive = small, poorly fitted or top-dose-only effect, or another doubt; inactive = no such curve, though single readings can be large; an effect the other way counts as inactive or inconclusive.
SMILES,RXFP1 antagonist,RXFP1 ag,NPSR antagonist,IL2 activator,Giardia kill,BRCA1 expr act
CCCCCCCC(=O)[O-].CCCCCCCC(=O)[O-].[Zn+2],-19.3,/,/,/,/,/
Brc1ccc(C2C=Cc3ccccc32)cc1 (stereo not given),/,/,/,/,/,8.6%
CN1CCN(c2oc(-c3ccc(OCc4ccc(Cl)cc4)cc3)nc2C#N)CC1,/,/,/,/,-11.7,-10.0%
N/C(=N\OC(=O)CCC1CCCC1)c1ccccn1,-3.7,0.1%,26.0%,-1.3,9.2,7.08µM*
CC(=O)c1sc(NC(=O)c2ccccc2)nc1-c1ccccc1,-0.8,0.6%,-39.1%,0.5,-2.6,2.82µM*
C/C(=N\NC(=O)c1c(Cl)cnn1C)c1ccc(NC(=O)c2ccc(Br)o2)cc1,-5.7,3.2%,/,-1.4,-5.3,10µM*
Cc1ccc(Oc2ccc3c(c2)C(=O)N(c2ccc(S(=O)(=O)Nc4nccs4)cc2)C3=O)cc1,-106.7*,0.2%,?,-3.0,10.5,5.1%
COc1cc(OC)c(C2C(C#N)=C(N)OC3=C2C(=O)CC(C)(C)C3)cc1OC (stereo not given),-1.4,-1.1%,5.7%[46.1 µM],-2.2,-9.2,-13.1%
CCN(CC)C(=O)c1sc2[nH]c(=S)n(-c3ccccc3)c(=O)c2c1C,-66.8*,11.2%,12.8%[46.1 µM],-1.9,-14.4,-0.9%
Cc1ccc(-c2nc3cc(C(C)C)ccc3o2)cc1NC(=O)c1cc([N+](=O)[O-])ccc1N1CCOCC1,/,1.5%,/,/,/,-60.8%
CCOC(=O)c1cnc(Nc2nc3ccccc3o2)nc1CSc1nnc(C)s1,-6.6,/,/,-2.2,11.6,5.01µM*
Cc1cc(SCC(=O)N/N=C/c2ccc(O)c(O)c2)nc2ccccc12,-67.0*,-3.4%,/,-2.0,-10.0,-27.9%
CCCN1CNc2c(c(=O)[nH]c(=S)n2CCc2cc(OC)cc(OC)c2)C1,/,/,/,/,9.6,0.0%
N/C(=N\OC(=O)COc1ccccc1)c1ccccn1,3.4,6.2%,30.2%,0.8,-22.6,12.6µM*
CC(=O)N1CCc2cc(S(=O)(=O)NCCC(=O)Nc3ccc4c(c3)OCCO4)ccc21,11.4,1.4%,-9.8%[46.1 µM],1.9,-7.3,11.2µM*
CCn1nnc2sc3c(c2c1=O)CCC(C)C3 (stereo not given),3.9,6.5%,8.5%[46.1 µM],5.2,1.6,12.6µM*
COCCNC(=O)CN1N=C(c2ccc(OC)cc2)CCC1=O,-12.5,-1.5%,/,2.4,4.5,-11.2%
COc1ccc(OCCCn2c(CCNC(=O)C3CCCCC3)nc3ccccc32)cc1,/,/,/,/,-6.5,0.8%
O=Cc1ccc(/C=C2\C=Cc3ccccc32)cc1,/,/,/,/,/,-75.0%
COCCn1c(=S)[nH]c2sc3c(c2c1=O)CCC(C)C3 (stereo not given),-24.8,?,/,0.1,17.6,-21.1%
CCN=c1scc(-c2ccco2)n1/N=C/c1ccc(OC)c(O)c1,-32.3,1.0%,-29.9%[46.1 µM],2.8,-12.1,6.31µM*
COc1ccc(OCCCSc2ncccn2)cc1,-1.7,0.1%,-6.9%[46.1 µM],-0.3,0.6,12.6µM*
O=c1[nH]nc(CNc2cccc(C(F)(F)F)c2)c2ccccc12,-1.6,-0.7%,2.4%,-2.9,?,-13.1%
CC(C)Cn1cnc2c(SCc3ccccc3F)nc(N)nc21,-1.8,/,/,-1.2,-13.4,5.62µM*
CCC(=O)NCCc1sc2nc(-c3ccc(OC)cc3)nn2c1C,/,4.4%,/,/,/,5.01µM*
SMILES,RXFP1 antagonist,RXFP1 ag,NPSR antagonist,IL2 activator,Giardia kill,BRCA1 expr act
O=C(NNC(=O)c1cc(-c2cccnc2)nc2ccccc12)Nc1ccc(Cl)cc1,-73.0*,-0.3%,-41.2%,-0.6,0.8,-20.9%
COCCCNC(=O)C1CCN(c2nc3ccc(Cl)cc3[nH]2)CC1,-18.2,1.4%,/,/,/,/
Cc1cc(Cl)c2oc(C(=O)N3CCOCC3)c(C)c2c1,2.3,/,/,0.8,/,?
O=C(CSc1ccccc1)NC1CCCCCC1,4.1,3.0%,/,-2.2,-3.4,?
COc1cc(/C=C/c2nc3ccccc3nc2/C=C/c2cc(OC)c(OC)c(OC)c2)cc(OC)c1OC,/,/,/,/,/,-8.5%
CN(C)CCCN(C(=O)c1ccc(S(=O)(=O)N2CCc3ccccc3C2)cc1)c1nc2ccc(F)cc2s1,-30.2,0.4%,/,-1.1,17.0,-77.0%
CCC(=O)N1N=C(c2ccc(Cl)cc2)CC1c1ccco1 (stereo not given),-63.7*,-0.3%,42.4%,-1.3,-5.7,3.3%
Cc1nc(/C(N)=N/OC(=O)c2ccccc2Cl)c(C(F)(F)F)o1,-5.8,0.9%,11.7%,-0.3,29.7,11.2µM*
CCOC(=O)N1CCc2c(sc3c2c(=O)n(-c2ccc(CC)cc2)c(=O)n3Cc2ccc(F)cc2Cl)C1,-8.6,23.4%,/,/,/,/
CCCn1c(NCc2cccc(OC)c2O)nc2ccccc21,2.4,0.7%,-6.6%[46.1 µM],0.0,5.8,6.31µM*
Cc1cc(C)c(O)c(-c2cc(C(=O)Nc3ccc(S(=O)(=O)N4CCOCC4)cc3)[nH]n2)c1,-2.8,0.0%,12.6µM*,-4.5,-9.4,-85.1%
CCCCOc1ccc(CC(=O)N(C)O)cc1,/,/,/,/,/,-24.8%
O=C(Nc1ccccc1)Nc1cc(Cl)cc(Cl)c1,-20.7,-1.5%,?,-0.4,-16.6,-75.1%
CCC(=O)N1CCN(c2ccc(NC(=O)c3ccc([N+](=O)[O-])o3)cc2)CC1,-10.3,1.2%,-55.7%,-1.2,?,-89.2%
CS(=O)(=O)N(Cc1ccccc1)c1ccc(C(=O)Nc2ccc(Cl)cc2)cc1,-20.8,9.7%,/,/,/,/
CCOc1ccccc1NC(=O)c1nc(SC(C)C)ncc1Cl,/,0.9%,/,/,/,/
O=C(NC1CCCCC1)C(=S)NCc1ccccc1,-9.0,0.4%,-18.8%,-3.9,-1.5,61.1%
CSCC[C@H](NC(=O)[C@@H]1Cc2ccccc2CN1)C(=O)Nc1ccc2c(c1)OCCO2,-17.5,-3.0%,/,-5.0,-9.3,11.2µM*
O=C(Nc1nc2ccc(F)cc2s1)c1nc(S(=O)(=O)Cc2ccccc2)ncc1Cl,/,0.1%,/,/,/,/
CCOc1ccc(N/C(C)=C\C(=O)c2ccc3c(c2)OCCO3)cc1,-3.1,-4.3%,18.7%,-0.9,-7.3,12.6µM*
Cc1c(C(=O)Nc2ccc(F)c(C(F)(F)F)c2)sc2nc(-c3ccccc3)cn12,-12.6,-1.4%,/,/,/,/
COC(=O)c1ccc(Cn2cc(C(F)(F)F)cc([N+](=O)[O-])c2=O)cc1,9.2,0.9%,-0.5%,-1.1,-94.6*,-3.7%
Cc1ccc(NC(=O)NCc2c(-n3cccc3)sc3c2CCCC3)c(Cl)c1,6.0,-8.0%,/,/,/,/
N/C(=N\OC(=O)c1ccc(Cl)cc1)c1ccc(Cl)cc1,-1.0,-1.6%,-0.6%[46.1 µM],-0.6,-3.4,11.2µM*
